Results filed as inconclusive are left out. Where a call stands in place of a potency, no number is given. Values without a mark were called inactive. Calls of active or inactive are those of the source. Calls follow the shape of the dose curve; as a rule, active = well fitted inhibition curve with a large enough effect in the repeat runs; inconclusive = weak or mixed curves; inactive = flat fitted curve, though single readings scatter.
What follows are compounds tested against Voltage-gated inwardly rectifying potassium channel KCNH2 (Homo sapiens) (UniProt Q12809) (assay: Human Ether-a-go-go-Related Gene (hERG) channel small molecule antagonists: fluorescence cell-based qHTS assay (AID 1671200; also: nearly all actives have a fitted effect of over 50% in size)). Conditions: hERG-U2OS cells, FluxOR thallium flux fluorescence; series mostly up to 76.8 µM.
Voltage-gated inwardly rectifying potassium channel KCNH2 (Homo sapiens), sequence (Q12809 whole entry, looked up): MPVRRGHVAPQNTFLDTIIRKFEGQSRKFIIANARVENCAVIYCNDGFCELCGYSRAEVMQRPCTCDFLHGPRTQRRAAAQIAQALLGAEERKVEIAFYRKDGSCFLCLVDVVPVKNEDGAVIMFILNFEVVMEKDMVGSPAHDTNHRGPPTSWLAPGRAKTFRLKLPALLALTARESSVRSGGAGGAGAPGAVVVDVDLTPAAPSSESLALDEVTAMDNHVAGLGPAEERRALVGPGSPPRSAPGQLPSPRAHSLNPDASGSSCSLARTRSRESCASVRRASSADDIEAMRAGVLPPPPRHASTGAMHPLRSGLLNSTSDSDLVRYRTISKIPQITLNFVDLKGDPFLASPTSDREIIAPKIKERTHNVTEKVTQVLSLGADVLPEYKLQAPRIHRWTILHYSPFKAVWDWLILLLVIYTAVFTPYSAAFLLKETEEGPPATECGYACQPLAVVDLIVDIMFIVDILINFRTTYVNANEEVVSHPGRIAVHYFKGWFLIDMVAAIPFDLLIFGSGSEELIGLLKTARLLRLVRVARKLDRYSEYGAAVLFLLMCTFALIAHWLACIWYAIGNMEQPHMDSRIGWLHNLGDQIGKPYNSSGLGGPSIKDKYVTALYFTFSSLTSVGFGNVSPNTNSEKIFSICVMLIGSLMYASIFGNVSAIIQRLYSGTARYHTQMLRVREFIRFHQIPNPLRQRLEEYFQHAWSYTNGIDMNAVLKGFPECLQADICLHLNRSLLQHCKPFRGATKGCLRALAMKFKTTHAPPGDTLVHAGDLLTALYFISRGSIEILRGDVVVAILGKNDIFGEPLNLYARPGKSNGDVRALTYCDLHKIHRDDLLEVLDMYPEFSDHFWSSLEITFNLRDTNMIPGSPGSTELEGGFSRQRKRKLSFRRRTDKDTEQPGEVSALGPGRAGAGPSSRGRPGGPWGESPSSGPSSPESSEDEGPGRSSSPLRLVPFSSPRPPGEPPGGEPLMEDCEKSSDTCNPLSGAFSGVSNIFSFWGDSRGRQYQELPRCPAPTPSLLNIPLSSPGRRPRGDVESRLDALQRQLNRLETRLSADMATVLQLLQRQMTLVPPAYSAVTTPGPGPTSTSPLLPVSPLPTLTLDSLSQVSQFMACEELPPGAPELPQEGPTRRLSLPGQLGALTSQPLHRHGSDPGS
Excerpt: National Center for Advancing Translational Sciences [NCATS]
U.S. Environmental Protection Agency [EPA]
National Institutes of Environmental Health Sciences [NIEHS]
National Toxicology Program [NTP]
U.S. Food and Drug Administration [FDA]
Mutations in the hERG channel cause Long QT (LQT) syndrome. LQT syndrome is a cardiac disorder which can cause ventricle arrhythmia and sudden death. Additionally, compounds which block the hERG channel can cause acquired LQT syndrome. Several FDA approved drugs have been removed from the market due to their hERG blocking activity. A cell-based hERG channel inhibition assay can be used to screen chemical compounds that inhibit hERG channel. This assay measures hERG channel activity using thallium ions as surrogate ions to measure potassium into the cells.
Tox21 Assay Protocol Summary:
hERG-U2OS cells were resuspended in culture medium and dispensed into 1536-well, black wall/clear-bottom plates at 1000cells/well/3uL using a Multidrop Combi dispenser (Thermo Fisher, Waltham, MA). After plates were incubated at 37 C overnight, 3 uL of Loading Buffer provided by FluxOR II Potassium Ion Channel Assay kit (Thermo, Carlsbad, CA) was added to each well. The assay plates were then incubated at room temperature in the dark for 1h. […] After the assay plates were incubated at room temperature for 10 min, 1 uL of Stimulus Buffer provided by FluxOR II Potassium Ion Channel Assay kit was added into each well and fluorescence intensity (480nm excitation/540nm emission) was continuously measured for 2 min at 1 second intervals using a Functional Drug Screening System (FDSS) 7000EX kinetic plate reader (Hamamatsu, Japan).
In the case of CC12CCCC=C1C(=O)OC2=O (stereo not given), the Potency is reported as “inactive”. With N#CC1(N)CCCCC1 the Potency was “inactive”. With CC(C)(C)C(=O)CC(=O)C(C)(C)C the Potency was “inactive”. For C[C@@H](CN1CC(=O)NC(=O)C1)N1CC(=O)NC(=O)C1, the Potency was “inactive”. CC(=O)OCC(=O)[C@@]1(O)CC[C@H]2[C@@H]3CCC4=CC(=O)C=C[C@]4(C)[C@H]3[C@@H](O)C[C@@]21C was tested, and the Potency was “inactive”. With O=CN1CCCCC1 the Potency was “inactive”. CC(C)C(C)C was tested, and the Potency was “inactive”. For CC(=O)c1ccc2ccc3ccccc3c2c1, the Potency was “inactive”. O=C(OOC(=O)c1ccccc1)c1ccccc1 was tested, and the Potency was “inactive”. c1cc2ccc3ccc4ccc5cccc6c(c1)c2c3c4c56 showed an activity change, negative = inhibition of 0.437% [at 2.72 µM]. CC(C)(C)C(=O)NCCCC(=O)O was tested, and the Potency was “inactive”. CC(C)(C)c1ccc(C(=O)CCCCl)cc1 was tested, and the Potency was “inactive”. COc1cnc(NS(=O)(=O)c2ccc(N)cc2)nc1 was tested, and the Potency was “inactive”. In the case of CC(C)(Sc1cc(C(C)(C)C)c(O)c(C(C)(C)C)c1)Sc1cc(C(C)(C)C)c(O)c(C(C)(C)C)c1, the Potency is reported as “inactive”. CC(=O)OC1CCC(C(C)(C)C)CC1 (stereo not given) was tested, and the Potency was “inactive”. CO/N=C(\C(=O)O)c1csc(NC(=O)CCl)n1 was tested, and the Potency was “inactive”. In the case of CCCCCC(CC)OC(=O)CCCOc1ccc(Cl)cc1Cl (stereo not given), the Potency is reported as “inactive”. With COc1cc(OC)cc(OC)c1 the Potency was “inactive”. O=C1CC2(CCCC2)CC(=O)N1CCNCC1COc2ccccc2O1 (stereo not given) was tested, and the Potency was 19 µM (active). In the case of C=CCOC(=O)CCCCCCCC, the Potency is reported as “inactive”. With CC1(C)C(=O)C(C)(C)C1=O the Potency was “inactive”. With CCC(C)(C)C the Potency was “inactive”. In the case of O=c1c(O)c(O)c1=O, the Potency is reported as “inactive”. For CC(=O)OC/C=C(/C)CCC=C(C)C, the Potency was “inactive”. In the case of CC(=O)SCC(CC(=O)c1ccc(C)cc1)C(=O)O (stereo not given), the Potency is reported as “inactive”. In the case of CC/C=C\CCCCCCCCCCOC(C)=O, the Potency is reported as “inactive”. For C[Si](C)(C)O[Si](O)(O)O, the Potency was “inactive”. With c1coc(Cn2cccc2)c1 the Potency was “inactive”. C[C@@H]1NC(=O)[C@@H](N)CNC(=O)[C@H](C2CCNC(N)=N2)NC(=O)/C(=C/NC(N)=O)NC(=O)[C@H](CNC(=O)C[C@@H](N)CCCN)NC1=O (stereo not given in full) showed an activity change, negative = inhibition of 0.491% [at 0.29 µM]. With CCCCc1ccc(Cl)cc1 the Potency was “inactive”. For CN(C)CCc1c[nH]c2ccc(CS(=O)(=O)N3CCCC3)cc12, the Potency was “inactive”. In the case of Nc1ccc(C(=O)NCC(=O)O)cc1, the Potency is reported as “inactive”. CCCCC(CC)CCC(CC(C)C)OS(=O)(=O)O (stereo not given) was tested, and the Potency was “inactive”. In the case of O=C(c1ccccc1)c1cccc(O)c1, the Potency is reported as “inactive”. COc1cc(NS(=O)(=O)c2ccc(N)cc2)ncn1 was tested, and the Potency was “inactive”. With CCCCCCCCOCCC#N the Potency was “inactive”. For CC(C)(O)CCCC1=CCC(C=O)CC1 (stereo not given), the Potency was “inactive”. For O=P(O)(O)C(O)(Cc1cccnc1)P(=O)(O)O, the Potency was “inactive”. For COC(=O)c1ccc(NC(C)=O)cc1OC, the Potency was “inactive”. In the case of CCCC(=O)C(CC)Sc1ccoc1C (stereo not given), the Potency is reported as “inactive”.

Reference: PubChem BioAssay (Tox21)
Potency is read from the fitted curve at half-maximal effect.
